From PubChem
TEAD-YAP inh: TEAD-YAP interaction inhibition. HEK-TIYL cells, TEAD-Gal4/YAP UAS-luciferase luminescence. inhibition, % at 9.12 µM. 1.4% of 640,000 active; in the data active = inhibition above about 32%
FBW7 activator: human FBW7 E3 ligase activation, primary screen | 0.13% of 650,000 active | AlphaScreen FBW7–phospho-cyclin E peptide binding, activator screen | normalized activity (activation), % at 26.1 µM | AID 1259310 | Q969H0; in the data active = normalized activity above about 1.9%;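 also: purified mutant Fbw7 with reduced substrate affinity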
GPR151 activ: human GPR151 activation; Q8TDV0; PathHunter beta-arrestin GPR151 cells, luminescence; activation, % at 11.2 µM; 1% of 650,000 active; in the data active = activation above about 4.9%
MITF primary: inhibitors of human MITF; 0.91% of 650,000 active; O75030; inhibition, % at 2.6 µM; AlphaScreen MITF homodimerization, bead proximity signal; in the data active = inhibition above about 50%
GPR151 conf act: human GPR151 activation, confirmation screen; shares compounds with GPR151 activ; GPR151 PathHunter beta-arrestin cells, luminescence, 90 min; % of EA-reagent control over plate median; activation, % at 11.2 µM; 6,700 tested, under 10 active; AID 1508609;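 active = mean percent activation across replicates above the confirmation screen cutoff of 4.91%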
GPR119 ag: counter-screen for GPR151 activators: effect on human GPR119. GPR119 PathHunter beta-arrestin cells, luminescence, 90 min; 0 = compound-well median, 100 = enzyme-acceptor control. activation, % at 11.2 µM. 0.3% of 6,700 active. shares compounds with GPR151 activ;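 active = mean percent activation in the counterscreen above 29.09%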;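 also: counterscreen on off-target GPR119 to flag nonselective hits from the GPR151 activator screen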
Target sequence (Q8TDV5 whole entry, looked up): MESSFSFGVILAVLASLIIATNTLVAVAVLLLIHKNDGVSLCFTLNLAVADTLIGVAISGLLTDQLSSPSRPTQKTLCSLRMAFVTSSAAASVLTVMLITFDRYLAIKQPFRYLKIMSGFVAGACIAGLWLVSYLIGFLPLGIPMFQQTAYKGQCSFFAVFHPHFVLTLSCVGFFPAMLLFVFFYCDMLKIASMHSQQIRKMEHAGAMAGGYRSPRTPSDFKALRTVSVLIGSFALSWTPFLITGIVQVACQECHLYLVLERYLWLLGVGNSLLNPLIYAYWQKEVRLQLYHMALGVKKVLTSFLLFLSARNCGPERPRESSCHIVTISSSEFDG
A number is an active result; n = inactive; x = not tested or not shown. Compounds with a hit are over-represented: about 3.4% of the library has one in this group of screens.

SMILES | TEAD-YAP inh | FBW7 activator | GPR151 activ | MITF primary | GPR151 conf act | GPR119 ag
O=C1NC(=O)C(=Cc2nc(-c3ccccc3)n3ccccc23)C(=O)N1 | n | n | n | n | x | x
COc1cccc(S(=O)(=O)N2CCC(c3nc(-c4cccnc4)no3)CC2)c1 | n | n | 7.4 | n | n | n
Cc1ccc(-c2nc(=S)[nH]n2-c2nc3ccccc3s2)cc1 | n | n | n | n | x | x
O=C(O)c1nc2ccccc2c2ncccc12 | n | n | n | n | x | x
CC(C)=C/C(C)=N/Nc1ccc(S(N)(=O)=O)cc1[N+](=O)[O-] | n | n | 4.9 | n | n | n
CN(C)C(=O)C(=O)c1c[nH]c2ccc(Nc3cc(Nc4ccccn4)c(C(F)(F)F)cn3)cc12 | n | n | n | n | x | x
NS(=O)(=O)c1ccc(N/N=C2\CCc3ccccc32)c([N+](=O)[O-])c1 | n | n | 7.5 | n | n | n
Cc1cc(N)c2ccccc2[n+]1CCCCCCCCCCCCCC[n+]1c(C)cc(N)c2ccccc21 | 84 | n | 6.6 | n | n | n
Cc1nn(CC(=O)Nc2ccc(O)cc2)c(C)c1[N+](=O)[O-] | n | n | 6.1 | n | n | n
O=c1cc(-c2cccs2)oc2ccc(O)cc12 | n | n | n | n | x | x
N#CCCn1cc(CNCc2ccccc2)c(-c2ccc(F)cc2)n1 | n | n | n | n | x | x
COc1ccccc1CN1CCC2(CCC(CNC(=O)c3ccn(C)n3)O2)CC1 (centres undefined) | n | n | 6.4 | n | n | n
COc1cc(C(Nc2cccc(C)n2)c2ccc3ccc(C)nc3c2O)ccc1O (centres undefined) | n | n | 5.2 | n | n | n
Cc1nnc(N/N=C/c2cc(C)n(-c3ccc(F)cc3)c2C)n1N | n | n | 6.3 | n | n | n
CCOC(=O)c1c(NC(=O)/C=C/c2ccc(C)o2)sc(C)c1C | n | n | 9.8 | n | n | n
CC(=O)Nc1ccc(S(=O)(=O)N2CCN(S(C)(=O)=O)CC2)cc1 | n | n | n | n | x | x
C/C(=N\N=C1\NC(=O)C(CC(=O)Nc2cccc(C)c2C)S1)C(C)(C)C (centres undefined) | n | n | n | n | x | x
CC(C(=O)NCc1cccnc1)n1ncn2cccc2c1=O (centres undefined) | n | n | n | n | x | x
Cc1ccc2nc(N3CCC(NCC(C)C)CC3)nc(C)c2c1 | n | n | 7.9 | n | n | n
CCOC(=O)CSc1nc2c(c(=O)n1Cc1ccccc1)C1(CCCC1)Cc1ccccc1-2 | n | n | 7.5 | n | n | n
COc1ccccc1CC(=O)Nc1cnc2cnc(-c3ccco3)cn12 | n | n | n | n | x | x
O=C1c2ccccc2CN1c1ccccc1 | n | n | n | n | x | x
Cc1cc(C)c2c(c1)/C(=N/Nc1ccc(S(N)(=O)=O)cc1[N+](=O)[O-])CCC2 | n | n | n | n | x | x
Cc1ccc(C(=O)Nc2cccc([N+](=O)[O-])c2)cc1S(=O)(=O)NC1CCCCC1 | n | n | n | n | x | x
CSc1nnc2c(n1)OC(c1cc(Br)c(OC(C)=O)c(OC(C)=O)c1)N(C(C)=O)c1ccccc1-2 (centres undefined) | n | n | n | n | x | x
SMILES | TEAD-YAP inh | FBW7 activator | GPR151 activ | MITF primary | GPR151 conf act | GPR119 ag
COC(=O)c1ccc(/C=N/NC(=O)CCn2cnc3ccccc32)cc1 | n | n | n | n | x | x
O=C(O)CCC/C=C\C[C@@H]1[C@@H](/C=C/[C@H](O)CCc2ccccc2)[C@H](O)C[C@@H]1O | x | x | 5.6 | n | n | n
O=C(NCc1ccccn1)c1cccc(OC2CCN(C(=O)c3cscn3)CC2)c1 | n | n | n | n | x | x
COCC1CCCCN1C(=O)CC1(c2ccccc2)CC(=O)N(CCc2ccccn2)C1=O (centres undefined) | n | n | 5.4 | n | n | n
CC(=O)Nc1nc2ccc(NC(=O)c3ncoc3-c3cccs3)cc2s1 | n | n | n | n | x | x
CC(=O)c1cccc(NC(=O)COc2ccccc2[N+](=O)[O-])c1 | n | n | 6.2 | n | n | n
Cc1nonc1C(=O)N/N=C/c1cccc([N+](=O)[O-])c1 | n | n | n | n | x | x
COC(=O)Cn1cc(/C=C2\C(=O)NC(=S)N(c3ccccc3)C2=O)c2ccccc21 | n | n | n | n | x | x
CC(=O)c1ccc(NC(=O)CN2CCN(Cc3nc4ccccc4n3C)CC2)cc1 | n | n | 6.3 | n | n | n
CS(=O)(=O)N(CC(=O)N1CCN(c2ccccc2)CC1)Cc1ccc(Cl)cc1 | n | n | 5.0 | n | n | n
